Reference: PubChem BioAssay AID1159580 (chemical genetic matrix, 2015)
Among all 5,500 compounds or so, about 2,000 (36%) were called active. Another 18% or so got no clear call; they are omitted. Rule as the data show it: active = normalized growth mostly below about 0.91 (no sharp cut-off); inconclusive = no clear call, values can overlap the other calls; inactive = mostly above about 0.92. The list shows a part of the results.

Assay: chemical genetic growth profiling, strain panel (AID 1159580);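 also: tested at 20 µM; growth read once vehicle control cultures reached saturation at 30 °C; 1 = growth at the plate median or of vehicle wells; lower values mean less growth of the strain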
Conditions: growth OD

Measured: normalized growth

O=C(O)CN1C(=O)c2cccc3cccc(c23)C1=O
inactive: S. cerevisiae deletion strains, locus YJR043C, strain POL32, stronger effect = lower value 1.03 | S. cerevisiae deletion strains, locus YJR066W, strain TOR1, stronger effect = lower value 0.975 | S. cerevisiae deletion strains, locus YKL009W, strain mrt4, stronger effect = lower value 0.987 | S. cerevisiae deletion strains, locus YKL068W, stronger effect = lower value 0.991 | S. cerevisiae deletion strains, locus YKL085W, strain MDH1 (second series), stronger effect = lower value 0.978 | S. cerevisiae deletion strains, locus YKL085W, strain MDH1, stronger effect = lower value 0.978 | S. cerevisiae deletion strains, locus YKL160W, strain elf1, stronger effect = lower value 0.956 | S. cerevisiae deletion strains, locus YKL190W, strain CNB1, stronger effect = lower value 1 | S. cerevisiae deletion strains, locus YKR001C, strain vps1, stronger effect = lower value 1.01 | S. cerevisiae deletion strains, locus YKR026C, strain gcn3, stronger effect = lower value 0.996 | S. cerevisiae deletion strains, locus YKR091W, strain srl3, stronger effect = lower value 0.986 | S. cerevisiae deletion strains, locus YLL001W, strain dnm1, stronger effect = lower value 0.966 | S. cerevisiae deletion strains, locus YLL026W, stronger effect = lower value 0.996 | S. cerevisiae deletion strains, locus YLL041C, strain sdh2, stronger effect = lower value 0.983 | S. cerevisiae deletion strains, locus YLR027C, strain aat2, stronger effect = lower value 0.996 | S. cerevisiae deletion strains, locus YLR039C, strain RIC1, stronger effect = lower value 1 | S. cerevisiae deletion strains, locus YLR058C, strain SHM2, stronger effect = lower value 1 | S. cerevisiae deletion strains, locus YLR102C, strain apc9, stronger effect = lower value 0.986 | S. cerevisiae deletion strains, locus YLR113W, strain HOG1, stronger effect = lower value 0.935 | S. cerevisiae deletion strains, locus YLR221C, strain rsa3, stronger effect = lower value 0.977 | S. cerevisiae deletion strains, locus YLR258W, strain gsy2, stronger effect = lower value 0.988 | S. cerevisiae deletion strains, locus YLR262C, strain YPT6 (second series), stronger effect = lower value 0.947 | S. cerevisiae deletion strains, locus YLR262C, strain YPT6, stronger effect = lower value 0.985 | S. cerevisiae deletion strains, locus YLR268W, strain sec22, stronger effect = lower value 0.983 | S. cerevisiae deletion strains, locus YLR320W, strain mms22, stronger effect = lower value 0.944 | S. cerevisiae deletion strains, locus YLR330W, strain CHS5, stronger effect = lower value 0.989 | S. cerevisiae deletion strains, locus YLR342W, strain FKS1 (second series), stronger effect = lower value 1.02 | S. cerevisiae deletion strains, locus YLR342W, strain FKS1, stronger effect = lower value 0.978 | S. cerevisiae deletion strains, locus YLR357W, strain rsc2, stronger effect = lower value 0.965 | S. cerevisiae deletion strains, locus YLR370C, strain arc18, stronger effect = lower value 0.973 | S. cerevisiae deletion strains, locus YLR371W, strain rom2, stronger effect = lower value 0.989 | S. cerevisiae deletion strains, locus YLR384C, strain iki3, stronger effect = lower value 0.973 | S. cerevisiae deletion strains, locus YLR418C, strain cdc73, stronger effect = lower value 0.988 | S. cerevisiae deletion strains, locus YML016C, strain PPZ1, stronger effect = lower value 1 | S. cerevisiae deletion strains, locus YML032C, strain rad52, stronger effect = lower value 1 | S. cerevisiae deletion strains, locus YML120C, strain ndi1, stronger effect = lower value 0.958 | S. cerevisiae deletion strains, locus YML124C, strain tub3, stronger effect = lower value 0.999 | S. cerevisiae deletion strains, locus YMR058W, strain fet3, stronger effect = lower value 0.98 | S. cerevisiae deletion strains, locus YMR078C, strain ctf18, stronger effect = lower value 0.982 | S. cerevisiae deletion strains, locus YMR125W, strain sto1, stronger effect = lower value 0.979 | S. cerevisiae deletion strains, locus YMR129W, stronger effect = lower value 0.996 | S. cerevisiae deletion strains, locus YMR205C, strain PFK2, stronger effect = lower value 0.954 | S. cerevisiae deletion strains, locus YMR223W, strain ubp8, stronger effect = lower value 0.977 | S. cerevisiae deletion strains, locus YMR231W, strain pep5, stronger effect = lower value 0.992 | S. cerevisiae deletion strains, locus YMR307W, strain GAS1, stronger effect = lower value 1.01 | S. cerevisiae deletion strains, locus YNL067W, strain RPL9B, stronger effect = lower value 1.05 | S. cerevisiae deletion strains, locus YNL071W, strain lat1, stronger effect = lower value 0.933 | S. cerevisiae deletion strains, locus YNL153C, strain GIM3, stronger effect = lower value 1.08 | S. cerevisiae deletion strains, locus YNL183C, strain NPR1, stronger effect = lower value 0.953 | S. cerevisiae deletion strains, locus YNL209W, strain ssb2, stronger effect = lower value 0.986 | S. cerevisiae deletion strains, locus YNL233W, strain BNI4, stronger effect = lower value 1.03 | S. cerevisiae deletion strains, locus YNL248C, strain rpa49, stronger effect = lower value 0.969 | S. cerevisiae deletion strains, locus YNL250W, strain rad50, stronger effect = lower value 0.941 | S. cerevisiae deletion strains, locus YNL271C, strain bni1, stronger effect = lower value 0.998 | S. cerevisiae deletion strains, locus YNL298W, strain CLA4, stronger effect = lower value 0.984 | S. cerevisiae deletion strains, locus YNL307C, strain MCK1, stronger effect = lower value 0.994 | S. cerevisiae deletion strains, locus YNL322C, strain KRE1 (second series), stronger effect = lower value 0.987 | S. cerevisiae deletion strains, locus YNR049C, strain mso1, stronger effect = lower value 0.981 | S. cerevisiae deletion strains, locus YNR052C, strain pop2, stronger effect = lower value 0.969 | S. cerevisiae deletion strains, locus YOL006C, strain TOP1, stronger effect = lower value 1.08 | S. cerevisiae deletion strains, locus YOL012C, strain htz1 0.878 | S. cerevisiae deletion strains, locus YOL147C, strain pex11, stronger effect = lower value 0.988 | S. cerevisiae deletion strains, locus YOR001W, strain rrp6, stronger effect = lower value 0.974 | S. cerevisiae deletion strains, locus YOR061W, strain CKA2, stronger effect = lower value 1.01 | S. cerevisiae deletion strains, locus YOR069W, strain VPS5, stronger effect = lower value 0.998 | S. cerevisiae deletion strains, locus YOR070C, strain gyp1, stronger effect = lower value 0.99 | S. cerevisiae deletion strains, locus YOR080W, strain dia2, stronger effect = lower value 0.989 | S. cerevisiae deletion strains, locus YOR083W, strain WHI5, stronger effect = lower value 0.967 | S. cerevisiae deletion strains, locus YOR106W, strain vam3, stronger effect = lower value 0.955 | S. cerevisiae deletion strains, locus YOR136W, strain idh2, stronger effect = lower value 0.991 | S. cerevisiae deletion strains, locus YOR144C, strain elg1, stronger effect = lower value 0.987 | S. cerevisiae deletion strains, locus YOR184W, strain ser1, stronger effect = lower value 1.02 | S. cerevisiae deletion strains, locus YOR231W, strain MKK1, stronger effect = lower value 0.977 | S. cerevisiae deletion strains, locus YOR265W, strain rbl2, stronger effect = lower value 0.985 | S. cerevisiae deletion strains, locus YOR270C, strain vph1, stronger effect = lower value 0.876 | S. cerevisiae deletion strains, locus YOR290C, strain snf2, stronger effect = lower value 0.943 | S. cerevisiae deletion strains, locus YOR316C, strain cot1, stronger effect = lower value 0.992 | S. cerevisiae deletion strains, locus YPL051W, strain arl3, stronger effect = lower value 0.97 | S. cerevisiae deletion strains, locus YPL078C, strain atp4, stronger effect = lower value 0.976 | S. cerevisiae deletion strains, locus YPL106C, strain sse1, stronger effect = lower value 0.954 | S. cerevisiae deletion strains, locus YPL240C, strain hsp82, stronger effect = lower value 0.98 | S. cerevisiae deletion strains, locus YPL256C, strain CLN2, stronger effect = lower value 0.961 | S. cerevisiae deletion strains, locus YPR119W, strain clb2, stronger effect = lower value 0.987 | S. cerevisiae deletion strains, locus YPR141C, strain kar3, stronger effect = lower value 0.994 | S. cerevisiae deletion strains, locus YPR163C, strain tif3, stronger effect = lower value 0.99 | S. cerevisiae deletion strains, locus YPR167C, strain met16, stronger effect = lower value 0.986 | S. cerevisiae deletion strains, strain wtn01, stronger effect = lower value 0.976 | S. cerevisiae strains, strain wild type, stronger effect = lower value 1
